The results in this text go back to PubChem BioAssay AID764 (NMMLSC, 2007).

The whole screen tested about 190,000 compounds, of which about 220 (0.12%) were called active. About 2% were inconclusive and are not listed.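 The calls were made as follows: active = GTP binding at least 20 percentage points away from the 100% baseline, in either direction, so actives lie on both sides; inconclusive = Compound likely fluorescent itself, or too few beads counted; inactive = the rest.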 Many of the other results were omitted from the sample, so actives are more common in it than they were.

This assay deals with Ras-related C3 botulinum toxin substrate 1 (Homo sapiens) (UniProt P63000). The assay is described as follows: GTP binding modulators of activated mutant Rac1, primary screen, biochemical, bead-based flow cytometry, multiplex, fluorescent GTP (AID 764). The settings on record: GST-Rac1 activated beads, at 10 µM, actives lie on both sides, 100% means binding = to untreated wells. Background: In flow cytometry, cells or beads pass a laser one at a time.
Consider `Cc1cccc(N(C(=O)Cc2cccs2)C(C(=O)NCc2ccco2)c2ccncc2)c1` (stereo not given), for which the percent activity (GTP binding) was 101% (inactive). Consider `COc1cccc(CC(=O)N2CCCC(CCC(=O)N3CCN(c4ccccn4)CC3)C2)c1` (stereo not given), for which the percent activity (GTP binding) was 96% (inactive). For `Cc1nc2ccccn2c1C(=O)NN=C1CCN(C)CC1` the value was 98% (inactive); for `C=CCN(CC=C)S(=O)(=O)c1ccc(C(=O)Nc2sc3c(c2C(N)=O)CCCCC3)cc1`, 100% (inactive); for `COc1cc(N2C(=O)c3ccccc3C2=O)c(Cl)cc1C(=O)OCC(=O)N1CCOCC1`, 97% (inactive). With `Cc1ccc(CC2CC(=O)N(c3nc(C)cc(C)n3)C2=O)cc1` (stereo not given) the figure was 97% (inactive).

`COc1ccc(CCNC(=O)CN(c2ccccc2)S(C)(=O)=O)cc1`: the percent activity (GTP binding) was 97% (inactive).

As to `Cc1ccc(C)c(-n2cc(CN3CCN(C(=O)c4ncn[nH]4)CC3)c(-c3ccccc3)n2)c1`, the percent activity (GTP binding) was 95% (inactive). On to `CSc1ncccc1C(=O)NC1CCCCCC1`, for which the percent activity (GTP binding) was 96% (inactive). With `COc1ccccc1NC(=O)c1c(Br)cnn1C` the figure was 95% (inactive); with `CCc1cccc(OC2OC(CO)C(O)C(O)C2NC(C)=O)c1` (stereo not given), 97% (inactive); with `Cc1ccc(NC(=S)NC(=O)c2ccc(-c3ccccc3)cc2)c(C)c1`, 92% (inactive). For `Cc1ccc(C(=O)CS(C)(=O)=O)cc1`, the percent activity (GTP binding) is 99% (inactive). With `COc1cc(/C=N/NC(=S)Nc2cccnc2)cc(OC)c1O` the figure was 89% (inactive); with `O=C(c1ccc(F)cc1)n1cc(C(=S)N2CCOCC2)c2ccccc21`, 98% (inactive).

Take `CCS(=O)(=O)c1ccc(O)c(NC(=O)COc2ccc(Cl)cc2)c1`: the percent activity (GTP binding) was 95% (inactive). For `COc1ccc(/C=N/n2c(C)cc(C)cc2=O)cc1`, the percent activity (GTP binding) was 97% (inactive).

As for `COc1ccc(NC(=O)/C(C#N)=C\c2cc(OC)c(OCc3ccc(C(=O)O)cc3)cc2Br)cc1`, the percent activity (GTP binding) is 89% (inactive). With `COc1ccc(C2=NN(c3ccccc3)C(c3cccs3)C2)cc1` (stereo not given), the percent activity (GTP binding) was 94% (inactive). Regarding `Cc1ccc(-n2cc(CN(C)Cc3nccn3C)c(-c3cccc(C)c3)n2)cc1`, the percent activity (GTP binding) was 97% (inactive). For `CCOC(=O)C(C)n1nc(-c2ccccc2)c2ccccc2c1=O` (stereo not given) the value was 96% (inactive); for `CCC(C)c1ccc(NC(=S)NCc2ccccn2)cc1` (stereo not given), 94% (inactive); for `COc1c(F)c(F)c(C(=O)O)c(Nc2ccccc2C)c1F`, 97% (inactive). On to `CC(C)Oc1ccccc1C(=O)NC(CO)C(=O)O` (stereo not given), for which the percent activity (GTP binding) is 96% (inactive). `CCCN(CC(=O)Nc1ccccc1C)C(=O)c1cc(=O)[nH]c2ccccc12`: the percent activity (GTP binding) was 95% (inactive). `Cc1c(Br)c([N+](=O)[O-])nn1CC(=O)N1CCN(Cc2ccccc2)CC1`: the percent activity (GTP binding) is 98% (inactive). With `CCN(CC)S(=O)(=O)c1ccc(N2CCOCC2)c(NC(=O)C2COc3ccccc3O2)c1` (stereo not given) the figure was 97% (inactive); with `CCCCc1ccc(NC(=S)NCCCN2CCOCC2)cc1`, 94% (inactive).

On to `CCC(=O)N1CCC(C(N)=O)(N2CCCCC2)CC1`, for which the percent activity (GTP binding) is 96% (inactive). Regarding `Cc1csc(NC(=O)Nc2ccccc2[N+](=O)[O-])n1`, the percent activity (GTP binding) is 97% (inactive). With `O=C(Nc1nnc(Cc2ccccc2)s1)c1cnccn1` the figure was 99% (inactive); with `O=C1CC(=O)Nc2cc(S(=O)(=O)N3CCN(c4cccc(C(F)(F)F)c4)CC3)ccc2N1`, 93% (inactive). With `O=C(c1ccncc1)N1CCN(c2ccc3ccccc3n2)CC1` the figure was 98% (inactive); with `CCOC(=O)c1sc(/N=C/C2=C(O)CC(C)(C)CC2=O)c(C(=O)OCC)c1C`, 95% (inactive); with `O=C(CSc1ccc(-c2ccco2)nn1)NCc1ccc2c(c1)OCO2`, 96% (inactive). Take `O=C(NCCOc1ccccc1F)Nc1ccc(Br)cc1`: the percent activity (GTP binding) is 93% (inactive). For `COc1cc2c(C(=O)N3CCN(C)CC3)c(CSc3ccccc3)n(C)c2cc1Br` the value was 94% (inactive); for `CN(C)S(=O)(=O)Oc1ccccc1C(=O)Nc1ccccc1Cl`, 99% (inactive); for `COC(=O)C1=C(C)NC(=O)CC1c1ccccc1OC` (stereo not given), 99% (inactive). As to `COc1ccc(C(=O)COC(=O)c2nn(C)c(=O)c3ccccc23)c(OC)c1`, the percent activity (GTP binding) was 92% (inactive). With `CCCC(=O)NC(=S)Nc1ccc(CN2CCOCC2)cc1` the figure was 95% (inactive); with `Cc1ccc(O)c(NC(=S)NC(=O)COc2ccc(Br)cc2)c1`, 92% (inactive). In the case of `CCOC(=O)C1=C(CC)OC(N)=C(C#N)C1c1ccc(F)cc1F` (stereo not given), the percent activity (GTP binding) is 93% (inactive). With `Cc1cccc(NC(=O)Nc2ccc3c(c2)OCO3)n1`, the percent activity (GTP binding) was 97% (inactive). With `O=C(O)c1ccc(/C=N/NC(=S)NCc2ccccc2)cc1` the figure was 94% (inactive). Take `COc1ccc(OC)c(S(=O)(=O)Nc2cccc(-c3ccc4nncn4n3)c2)c1`: the percent activity (GTP binding) was 95% (inactive). Consider `CN(C)CCOc1cccc(Br)c1`, for which the percent activity (GTP binding) is 95% (inactive). With `O=C(/C=C\c1cn(-c2ccccc2)nc1-c1cccs1)N1CCOCC1`, the percent activity (GTP binding) is 103% (inactive).

As for `CS(=O)(=O)Nc1cccc(-c2cn3ccccc3n2)c1`, the percent activity (GTP binding) is 96% (inactive). With `COc1ccc(C(=O)/C=C/c2ccc(OC3CSC3)cc2)cc1` the figure was 95% (inactive); with `C=CCn1c(CNC(=O)c2ccco2)nnc1SCC(=O)c1ccc(OC)cc1`, 97% (inactive); with `CCOC(=O)N1CCN(CCC(=O)Nc2cc(OC)ccc2OC)CC1`, 96% (inactive). `CC(C)N(C(=O)CSc1nc(COc2ccccc2)nc2ccccc12)C(C)C`: the percent activity (GTP binding) is 93% (inactive). Take `NS(=O)(=O)c1ccc(NC(=O)COC(=O)CCc2c[nH]c3ccccc23)cc1`: the percent activity (GTP binding) was 99% (inactive). As to `CCOC(=O)C(=Cc1ccccc1OC)C(=O)OCC`, the percent activity (GTP binding) was 89% (inactive).
